Active and inactive are the calls of the source. How the source made its calls: active means hit-call score of the fitted dose curve at least 0.9, where 1 is the maximum; inactive means score below 0.9.
assay: ATG_TAL_CIS: Attagene CIS-FACTORIAL HepG2 Assay for human TAL Basal Promoter (AID 2282966); details: HepG2 Attagene cis-factorial TAL promoter reporter; actives raise or lower the signal
Protocol: ATG_CIS is a cell-based, multiplexed-readout assay that uses HepG2, a human liver cell line, with measurements taken at 24 hours after chemical dosing in a 24-well plate.ATG_TAL_CIS is one of 52 assay component(s) measured or calculated from the ATG_CIS assay. It is designed to make measurements of mRNA induction, a form of inducible reporter, as detected with fluorescence intensity signals by Reverse transcription polymerase chain reaction (RT-PCR) and Capillary electrophoresis technology.Data from the assay component ATG_TAL_CIS was analyzed into 1 assay endpoint. This assay endpoint, ATG_TAL_CIS, was analyzed with bidirectional fitting relative to DMSO as the negative control and baseline of activity. Using a type of inducible reporter, measures of mRNA for gain or loss-of-signal activity can be used to understand the background control at the transcription factor-level as they relate to the gene . Furthermore, this assay endpoint can be referred to as a secondary readout, because this assay has produced multiple assay endpoints where this one serves a background control function. To generalize the intended target to other relatable targets, this assay endpoint is annotated to the background measurement intended target family, where the subfamily is internal marker.
Human liver HepG2 cells are transiently transfected with multiple reporter transcription units (MRTUs) in 6-well plates using FuGene 6 reagent (Roche; 3 ml FuGene/1 mg DNA). The MRTU constructs are regulated by a cis-regulating element (promoter). […] A major difference between the CIS and TRANS system is that in CIS activities of endogenous TFs are measured, whereas the TRANS assay evaluates changes in activities of exogenous, chimeric NR-Gal4 proteins. […] At the end of 24 hour incubation, total RNA was isolated using TriZol reagent (Invitrogen). The isolated RNA is then reverse-transcribed using oligo(dT) primer and Mo-MLV reverse transcriptase (Invitrogen) with DNAse I (Ambion) treatment for 30 min. The one-tenth of the produced cDNA was amplified by PCR using Taq DNA polymerase (Invitrogen) and two reporter sequence-specific primers. The PCR products were fluorescently labeled by primer extension with 6-arboxyfluorescein (6-FAM) 5'-labeled reporter sequence-specific primer (2 min at 95 C, 20 s at 68 C and 10 min at 72 C) and these products were digested with 5U of HpaI (New England Biolabs) for 2h at 37 C. The fragments were purified using Qiaquick PCR columns (Qiagen), analyzed on an ABI 3130xL genetic analyzer (Applied Biosystems) with peak positions identified by using a set of X-rhodamine (ROX)-labeled MapMarker1000 molecular weight standards (BioVentures). The raw capillary electrophoresis data was processed using Attagraph software (Attagene).

Row | Compound | outcome | AC50
1 | C=COCCOCCOC=C | inactive | –
2 | C=C1CC[C@H](O)C/C1=C/C=C1\CCC[C@]2(C)[C@@H]([C@H](C)/C=C/[C@H](C)C(C)C)CC[C@@H]12 | inactive | –
3 | COC(=O)c1ccc(C)cc1C1=NC(C)(C(C)C)C(=O)N1 (stereo not given) (tested in a mixture with another compound) | inactive | –
4 | CCCCCC(C=O)=Cc1ccccc1 | inactive | –
5 | C=C(C)[C@@H]1CC=C(C)C(=O)C1 | inactive | –
6 | Cc1cc(=O)oc2cc(N(C)C)ccc12 | inactive | –
7 | Nc1ccc(NCCO)c([N+](=O)[O-])c1 | inactive | –
8 | OCC(O)c1ccccc1 (stereo not given) | inactive | –
9 | CCCC1O[C@@H]2C[C@H]3[C@@H]4CCC5=CC(=O)C=C[C@]5(C)[C@H]4[C@@H](O)C[C@]3(C)[C@]2(C(=O)CO)O1 (stereo not given in full) | inactive | –
10 | CC1(C)C2=CCCC(C)(C)[C@]23CC[C@H]1C3 | inactive | –
11 | CCN(CCN)c1cccc(C)c1 | inactive | –
12 | C#CC(C)(O)CC(C)C (stereo not given) | inactive | –
13 | CCc1ncc(C)[nH]1 | inactive | –
14 | CN(C)C(=S)SC(=S)N(C)C | inactive | –
15 | C=CCCCCCCCCCC | inactive | –
16 | CCCCCCCCc1ccc(S(=O)(=O)O)cc1 | inactive | –
17 | CCCCCCCCC=CCCCCCCCC1=NCCN1CCO | inactive | –
18 | N#Cc1cscn1 | inactive | –
19 | N#Cc1ccc(CC(=O)c2cccc(C(F)(F)F)c2)cc1 | inactive | –
20 | CC=Cc1ccc(OC)c(OC)c1 | inactive | –

Row | Compound | outcome | AC50
21 | CCCCCCC(O)CCCCCCCCCCC(=O)O (stereo not given) | inactive | –
22 | O=C(CC(=O)c1ccccc1)c1ccccc1 | inactive | –
23 | CCCCCCOCCOCCO | inactive | –
24 | CC[N+](C)(CC)CC | inactive | –
25 | C=CC(=O)OCCCC | inactive | –
26 | Clc1ccc(C(c2ccccc2Cl)C(Cl)Cl)cc1 (stereo not given) | – | 23.7 µM (active)
27 | CCOc1ccc(N=Nc2ccc(C=Cc3ccc(N=Nc4ccc(OCC)cc4)cc3S(=O)(=O)O)c(S(=O)(=O)O)c2)cc1 | inactive | –
28 | CC(C)(C)OC(=O)c1ccc(O)cc1 | inactive | –
29 | CN1CCOCC1 | inactive | –
30 | CCCCCCCC/C=C\CCCCCCCC(=O)OCC | inactive | –
31 | O=C(O)CCCCCCCCC(=O)O | inactive | –
32 | CCCC(C)C(O)CC (stereo not given) | inactive | –
33 | CC(CN=Cc1ccccc1O)N=Cc1ccccc1O (stereo not given) | – | 25.9 µM (active)
34 | Cc1ccc(S(=O)(=O)Oc2ccc(N=Nc3ccc(-c4ccc(N=Nc5c(O)ccc6cc(S(=O)(=O)O)cc(S(=O)(=O)O)c56)c(C)c4)cc3C)cc2)cc1 | inactive | –
35 | O=c1c(O)c(-c2ccc(O)cc2)oc2cc(O)cc(O)c12 | inactive | –
36 | O=[N+]([O-])c1cccc(Cl)c1 | inactive | –
37 | CC(Oc1cc(Cl)ccc1Cl)C(=O)O (stereo not given) | inactive | –
38 | Cc1c(OCC(F)(F)F)ccnc1CS(=O)c1nc2ccccc2[nH]1 (stereo not given) | inactive | –
39 | [Cl][Au]([Cl])[Cl] | inactive | –
40 | CC(=O)C1(C)CC2=C(CCCC2(C)C)CC1C (stereo not given) | – | 148 µM (active)

Source: PubChem BioAssay (EPA / NIEHS)
